The values that follow come from PubChem BioAssay (NCI).

Molecules are shown by their SMILES. Compounds without any hit were thinned out: in the full panel of roughly 83,000, 20% have a hit.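 Method: cells in 96-well plates; compound added at one concentration; 48 h incubation; percent growth measured; values under 10 scored active.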 Values without a mark were called inactive. Calls of active or inactive are those of the source.

Test systems include NCI-H23 lung; NCI-H226 lung; NCI-H322M lung; HOP-62 NSCLC; NCI-H460 lung; HOP-92 NSCLC; NCI-H522 lung; A549/ATCC NSCLC; 786-0 renal; COLO 205 colon; DU-145 prostate; K-562 leukemia; MALME-3M melanoma; MDA-MB-231 breast; RXF 393 renal; SF-268 CNS; SF-295 CNS; SF-539 CNS; UACC-257 melanoma; M14 melanoma.
What all share (assay): NCI-60 one-dose screen, 48 h (100 = growth as untreated, 0 = no growth, -100 = all killed)
Holding throughout (details): 10 µM unless noted

`COc1ccc2[nH]c(O)c(/C=c3/cc4c(c(-c5ccc(F)cc5)n3)=Nc3ccccc3-4)c2c1`: the growth was 67.9% in the assay with NCI-H23 lung; 76.3% in the assay on NCI-H226 lung; 94% in the assay with NCI-H322M lung; 95.5% in the assay with HOP-62 NSCLC; 41.5% in the assay on NCI-H460 lung; 66.7% with HOP-92 NSCLC. Further, the growth was 68.5% with NCI-H522 lung; 75.8% with A549/ATCC NSCLC; 97.6% with 786-0 renal; 96.6% with COLO 205 colon; 76.6% in the assay on DU-145 prostate; 23.5% with K-562 leukemia. Moreover, the growth is 114% in the assay with MALME-3M melanoma; 32.2% in the assay on MDA-MB-231 breast; 81.5% with RXF 393 renal; 79.3% in the assay on SF-268 CNS; 86.9% in the assay with SF-295 CNS; 89.5% with SF-539 CNS. The growth in the assay with UACC-257 melanoma is 113%; with M14 melanoma it was 92.3%.
Consider `COc1ccc2[nH]c(=O)c(CN3CCN(c4nccc(-c5ccc(Cl)cc5)n4)CC3)cc2c1`, for which the growth in the assay with NCI-H23 lung was 91.2%; in the assay on NCI-H226 lung, 94.4%; in the assay with NCI-H322M lung, 85.4%; in the assay on HOP-62 NSCLC, 80.1%; in the assay with NCI-H460 lung it was 76.3%; with HOP-92 NSCLC, 101%. The growth in the assay on NCI-H522 lung is 77%; in the assay with A549/ATCC NSCLC, 73.9%; with 786-0 renal, 85.2%; with COLO 205 colon, 95.9%; with DU-145 prostate, 98.9%; in the assay on K-562 leukemia it was 70.4%. Moreover, the growth in the assay with MALME-3M melanoma was 92.9%; in the assay with MDA-MB-231 breast, 85%; with RXF 393 renal, 90.3%; in the assay with SF-268 CNS it was 90.5%; in the assay on SF-295 CNS it was 98.4%; in the assay with SF-539 CNS, 89.8%. The growth with UACC-257 melanoma is 82.6%; with M14 melanoma, 102%.
Consider `COc1cc(/C=C\c2cc(OC)c(OC)c(OC)c2)cc(N)c1OC`, for which the growth is 83.6% in the assay with NCI-H23 lung; 97.8% in the assay on NCI-H226 lung; 81.3% with NCI-H322M lung; 79.8% with HOP-62 NSCLC; 104% in the assay with NCI-H460 lung; 78.4% in the assay with HOP-92 NSCLC. Moreover, the growth in the assay with NCI-H522 lung is 58.6%; with A549/ATCC NSCLC, 93.1%; with 786-0 renal, 82.3%; in the assay on COLO 205 colon, 104%; in the assay on DU-145 prostate, 110%; with MALME-3M melanoma, 77.9%. The growth was 88.6% with MDA-MB-231 breast; 105% in the assay on RXF 393 renal; 93.3% in the assay on SF-268 CNS; 73.7% with SF-295 CNS; 84.3% in the assay on SF-539 CNS; 87.5% in the assay with UACC-257 melanoma. In addition, the growth in the assay with M14 melanoma was 66.1%.
Consider `COc1cc2c(c(OC)c1OC)-c1ccc(NNC(=S)N(Cc3cccc(C[N+](Cc4cccc(CNC56CC7CC(CC(C7)C5)C6)c4)(Cc4cccc(CNC56CC7CC(CC(C7)C5)C6)c4)Cc4cccc(CN(C(=S)NNc5ccc6c(cc5=O)[C@@H](NC(C)=O)CCc5cc(OC)c(OC)c(OC)c5-6)C56CC7CC(CC(C7)C5)C6)c4)c3)C34CC5CC(CC(C5)C3)C4)c(=O)cc1[C@@H](NC(C)=O)CC2` (some centres not stated), for which the growth with NCI-H23 lung is 20.7%; with NCI-H226 lung, -8.38% (active); in the assay with NCI-H322M lung, 49.6%; in the assay on HOP-62 NSCLC it was 48.6%; in the assay on NCI-H460 lung, 2.48% (active); in the assay with HOP-92 NSCLC it was -5.87% (active). For the same compound, the growth in the assay on NCI-H522 lung is -22.8% (active); with A549/ATCC NSCLC it was 20.9%; with 786-0 renal, 11%; with COLO 205 colon, -56.9% (active); in the assay on DU-145 prostate, 21.3%; with MALME-3M melanoma, -48.1% (active). Further, the growth was -26.3% (active) in the assay on MDA-MB-231 breast; 20.2% with RXF 393 renal; 18.3% in the assay on SF-268 CNS; 20.3% in the assay on SF-295 CNS; 0.867% (active) in the assay on SF-539 CNS; 43.1% with UACC-257 melanoma. Also, the growth in the assay on M14 melanoma is -53.4% (active).
In the case of `COC(=O)c1ccc2c(c1)[n+](=O)c(C(C)=O)c(C(F)(F)F)n2[O-]`, the growth in the assay on NCI-H23 lung was -62.2% (active); in the assay on NCI-H226 lung, -17.1% (active); in the assay on NCI-H322M lung it was 66.2%; in the assay on HOP-62 NSCLC it was -9.08% (active); in the assay on NCI-H460 lung it was -88.8% (active); in the assay with HOP-92 NSCLC it was -57% (active). The growth is -80.7% (active) in the assay on NCI-H522 lung; 28.6% with A549/ATCC NSCLC; -40.5% (active) with 786-0 renal; -100% (active) in the assay on COLO 205 colon; 1.28% (active) in the assay on DU-145 prostate; -26.4% (active) in the assay on MALME-3M melanoma. The growth is -4.69% (active) with MDA-MB-231 breast; -20.1% (active) in the assay with RXF 393 renal; -24.8% (active) in the assay on SF-268 CNS; -45.7% (active) in the assay with SF-295 CNS; -45.8% (active) with SF-539 CNS; -30.3% (active) with UACC-257 melanoma. The growth with M14 melanoma was -23.5% (active).
For `CN[C@@H](C)C(=O)N[C@H]1CCS[C@H]2CC(C)(C)[C@@H](C(=O)N[C@H]3c4ccccc4C[C@H]3OCC#CC#CCO[C@@H]3Cc4ccccc4[C@@H]3NC(=O)[C@H]3N4C(=O)[C@@H](NC(=O)[C@H](C)NC)CCS[C@H]4CC3(C)C)N2C1=O`, the growth is 57.6% in the assay on NCI-H23 lung; 129% in the assay with NCI-H226 lung; 92.4% in the assay with NCI-H322M lung; 66.8% in the assay on HOP-62 NSCLC; 114% in the assay with NCI-H460 lung; 79.4% with HOP-92 NSCLC. The growth is 56.9% in the assay on NCI-H522 lung; 95.3% with A549/ATCC NSCLC; 99.2% in the assay with 786-0 renal; 103% with COLO 205 colon; 101% with DU-145 prostate; 100% in the assay with K-562 leukemia. For the same compound, the growth was -42.8% (active) in the assay on MALME-3M melanoma; -51.2% (active) in the assay on MDA-MB-231 breast; 2.22% (active) in the assay on RXF 393 renal; 124% in the assay on SF-268 CNS; 86.8% in the assay on SF-295 CNS; -43.6% (active) in the assay with SF-539 CNS. In addition, the growth in the assay on UACC-257 melanoma is 101%; in the assay with M14 melanoma, 103%.
`CCN(CC)c1ccc(C(=O)c2ccccc2)cc1`: the growth with NCI-H23 lung was 96.4%; with NCI-H226 lung, 87.9%; in the assay with NCI-H322M lung, 97.9%; in the assay with HOP-62 NSCLC, 91.2%; in the assay on NCI-H460 lung, 104%; in the assay on HOP-92 NSCLC it was 89.6%. Also, the growth is 87.2% in the assay on NCI-H522 lung; 89.4% with A549/ATCC NSCLC; 103% with 786-0 renal; 111% with COLO 205 colon; 102% in the assay on DU-145 prostate; 95.2% in the assay on K-562 leukemia. Also, the growth in the assay on MALME-3M melanoma is 95.3%; with MDA-MB-231 breast, 100%; in the assay with RXF 393 renal, 111%; in the assay with SF-268 CNS it was 96.9%; in the assay on SF-295 CNS, 101%; with SF-539 CNS it was 97.7%. Also, the growth is 96.1% in the assay with UACC-257 melanoma and 102% in the assay on M14 melanoma.
Turning to `C#CCNC(=O)[C@H](Cc1ccccc1)NC(=O)[C@]12CC[C@@H](C(=C)C)[C@@H]1[C@H]1CC[C@@H]3[C@@]4(C)CCC(=O)C(C)(C)[C@@H]4CC[C@@]3(C)[C@]1(C)CC2`, the growth is 70.6% in the assay with NCI-H23 lung; 68.7% in the assay with NCI-H226 lung; 69.9% with NCI-H322M lung; 77.1% in the assay on HOP-62 NSCLC; 66.7% with NCI-H460 lung; 66% with HOP-92 NSCLC. Also, the growth was 52.6% with NCI-H522 lung; 53.9% in the assay on A549/ATCC NSCLC; 76% in the assay with 786-0 renal; 78.7% with COLO 205 colon; 91.6% in the assay with DU-145 prostate; 31.8% in the assay with K-562 leukemia. Further, the growth is 88.8% in the assay with MALME-3M melanoma; 79.1% in the assay on MDA-MB-231 breast; 82.9% with RXF 393 renal; 74.3% in the assay on SF-268 CNS; 73.4% in the assay with SF-295 CNS; 99.9% with SF-539 CNS. Further, the values for the growth in the assay on UACC-257 melanoma and in the assay on M14 melanoma were 59.4% and 81.7%, respectively.
